Structures can show the parent of a compound that is named as a salt.
system: Saccharomyces cerevisiae BY4741 SeMeCo community; assay: z-score of subpopulation abundance vs DMSO median, subpopulation auxotrophic for LUM; higher = larger share of this subpopulation than in DMSO controls; details: 10 µM; 24 h; SM minimal medium; subpopulation (auxotrophy): LUM
Protocol: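 Fluorescent four-plasmid SeMeCo (self-establishing metabolically cooperating S. cerevisiae BY4741 community; plasmids pH-mRuby2, pL-mWasabi, pU-eCFP, pM-TagRFP657) was grown 24 h in minimal SM medium with each Selleck FDA-approved drug at 10 µM in 384-well plates. Cells were fixed and imaged by high-content confocal microscopy. For each auxotrophic subpopulation (and the prototroph), a z-score gives the deviation from the DMSO vehicle-control population median.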

| SMILES | z-score of subpopulation abundance |
| --- | --- |
| Cc1nnc(SCC2=C(C(=O)O)N3C(=O)[C@@H](NC(=O)Cn4cnnn4)[C@H]3SC2)s1 [Cefazolin Sodium] | 0.5 |
| CCCCCOc1ccc(-c2ccc(-c3ccc(C(=O)N[C@H]4C[C@@H](O)[C@@H](O)NC(=O)[C@@H]5[C@@H](O)[C@@H](C)CN5C(=O)[C@H]([C@@H](C)O)NC(=O)[C@H]([C@H](O)[C@@H](O)c5ccc(O)cc5)NC(=O)[C@@H]5C[C@@H](O)CN5C(=O)[C@H]([C@@H](C)O)NC4=O)cc3)cc2)cc1 | 9.08 |
| COc1cc(O)c(C(=O)Nc2nc(C(=O)NCCN(C(C)C)C(C)C)cs2)cc1OC [Acotiamide hydrochloride] | -0.38 |
| Fc1ccc(C(c2ccc(F)cc2)N2CCN(C/C=C/c3ccccc3)CC2)cc1 [Flunarizine 2HCl] | 1.42 |
| CN(C)CCCN1c2ccccc2Sc2ccc(Cl)cc21 [Chlorpromazine HCl] | 0.52 |
| CC(C)(C)C(=O)C(Oc1ccc(Cl)cc1)n1ccnc1 (stereo not given) [Climbazole] | 5.42 |
| Clc1ccc(CCC(Cn2ccnc2)Sc2c(Cl)cccc2Cl)cc1 (stereo not given) [Butoconazole nitrate] | 0.2 |
| CCOC(=O)c1ccc(N)cc1 [Benzocaine] | -0.29 |
| CCCCOC(=O)c1ccc(O)cc1 [Butylparaben] | -0.62 |
| O=C(O)CCNC(=O)c1ccccc1 [Betamipron] | -0.64 |
| CNS(=O)(=O)CCc1ccc2[nH]cc(C3CCN(C)CC3)c2c1 [Naratriptan HCl] | -0.24 |
| O=C(O)c1ccccc1C(=O)Nc1ccc(S(=O)(=O)Nc2nccs2)cc1 [Phthalylsulfathiazole] | -0.13 |
| CN1CC2c3ccccc3Oc3ccc(Cl)cc3C2C1 (stereo not given) [Asenapine maleate] | 0.42 |
| CCCCCNC(=N)N/N=C/c1c[nH]c2ccc(OC)cc12 [Tegaserod Maleate] | 1.92 |
| CO/N=C(\C(=O)N[C@@H]1C(=O)N2C(C(=O)O)=C(Cn3ccc(=N)n3CCO)CS[C@H]12)c1csc(N)n1 [Cefoselis Sulfate] | -0.44 |
| CCCCCCCCN=C(N)NC(N)=NCc1ccc(Cl)c(Cl)c1 [Olanexidine Hydrochloride semihydrate] | 21.6 |
| CC1CCc2cc(F)cc3c(=O)c(C(=O)O)cn1c23 (stereo not given) [Flumequine] | -0.22 |
| C[C@@H](O)[C@H]1C(=O)N2C(C(=O)OCOC(=O)C(C)(C)C)=C(SC3CN(C4=NCCS4)C3)[C@H](C)[C@H]12 [Tebipenem Pivoxil] | 0.09 |
| O=C1CC2(CCCC2)CC(=O)N1CCCCN1CCN(c2ncccn2)CC1 [Buspirone HCl] | -0.12 |
| CCN1CCCC1CNC(=O)c1cc(S(=O)(=O)CC)c(N)cc1OC (stereo not given) [Amisulpride] | -0.21 |

| SMILES | z-score of subpopulation abundance |
| --- | --- |
| COc1cc2c(cc1OC)-c1cc3ccc(OC)c(OC)c3c[n+]1CC2 [Palmatine] | 1.08 |
| CN(CCOc1ccc(NS(C)(=O)=O)cc1)CCc1ccc(NS(C)(=O)=O)cc1 [Dofetilide] | -0.27 |
| Clc1ccc(C(Cn2ccnc2)OCc2ccsc2Cl)c(Cl)c1 (stereo not given) [Tioconazole] | 4.03 |
| C[C@H](NCc1ccc(OCc2cccc(F)c2)cc1)C(N)=O [Safinamide] | 0.42 |
| CN[C@H](CC(C)C)C(=O)N[C@H]1C(=O)N[C@@H](CC(N)=O)C(=O)N[C@H]2C(=O)N[C@H]3C(=O)N[C@H](C(=O)N[C@H](C(=O)O)c4cc(O)cc(O)c4-c4cc3ccc4O)[C@H](O)c3ccc(c(Cl)c3)Oc3cc2cc(c3O[C@@H]2O[C@H](CO)[C@@H](O)[C@H](O)[C@H]2O[C@H]2C[C@](C)(N)[C@H](O)[C@H](C)O2)Oc2ccc(cc2Cl)[C@H]1O [Vancomycin HCl] | -0.38 |
| Cc1nc(C)c(Cl)c(O)c1Cl [Clopidol] | -0.04 |
| O=C1c2cccc3c2[C@H](CCC3)CN1[C@@H]1CN2CCC1CC2 [Palonosetron] | 0.34 |
| CC[C@H]1OC(=O)[C@H](C)[C@@H](O[C@H]2C[C@@](C)(OC)[C@@H](O)[C@H](C)O2)[C@H](C)[C@@H](O[C@@H]2O[C@H](C)C[C@H](N(C)C)[C@H]2O)[C@](C)(O)C[C@@H](C)CN[C@H](C)[C@@H](O)[C@]1(C)O [Azathramycin] | -0.37 |
| Cc1nc(=O)c2cc(CN(C)c3ccc(C(=O)N[C@@H](CCC(=O)O)C(=O)O)s3)ccc2[nH]1 [Raltitrexed] | -2.16 |
| Nc1nc2ccc(OC(F)(F)F)cc2s1 [Riluzole] | -0.13 |
| COCCCOc1ccnc(C[S+]([O-])c2nc3ccccc3[nH]2)c1C (stereo not given) [Rabeprazole] | 0.63 |
| COc1cc(O)c(C(=O)Nc2nc(C(=O)NCCN(C(C)C)C(C)C)cs2)cc1OC [Acotiamide] | 1.3 |
| Nc1ccc(/N=N/c2ccccc2)c(N)n1 [Phenazopyridine HCl] | -1.8 |
| Cn1c(=O)c2c(ncn2CC(O)CO)n(C)c1=O (stereo not given) [Dyphylline] | -1.44 |
| CN(C)CCc1c[nH]c2ccc(C[C@H]3COC(=O)N3)cc12 [Zolmitriptan] | -0.64 |
| CC[C@H](C)C(=O)O[C@H]1C[C@H](O)C=C2C=C[C@H](C)[C@H](CC[C@@H](O)C[C@@H](O)CC(=O)O)[C@H]21 [Pravastatin] | 0.59 |
| O=C(Nc1cccc(C2=NCCN2)c1)Nc1cccc(C2=NCCN2)c1 [Imidocarb dipropionate] | -0.67 |
| CCN[C@@H]1C[C@H](N)[C@@H](O[C@H]2OC(CN)=CC[C@H]2N)[C@H](O)[C@H]1O[C@H]1OC[C@](C)(O)[C@H](NC)[C@H]1O [Netilmicin Sulfate] | 0.72 |
| COc1ccnc(C[S+]([O-])c2nc3cc(OC(F)F)ccc3[nH]2)c1OC (stereo not given) [Pantoprazole] | -0.41 |
| CCOc1ccc2nc3cc(N)ccc3c(N)c2c1 [Ethacridine lactate monohydrate] | -5.24 |

— the supplement of paper PMC8975748
